Some of the results follow. Results filed as inconclusive are left out. The source made the active and inactive calls. Calls follow the shape of the dose curve; as a rule, active = well fitted inhibition curve with a large enough effect; inconclusive = small, poorly fitted or top-dose-only effect; inactive = no such curve, though single readings can be large or run the other way.
These compounds were tested against Isocitrate dehydrogenase [NADP] cytoplasmic (Homo sapiens) (UniProt O75874) (assay: qHTS for Inhibitors of mutant isocitrate dehydrogenase 1 (IDH1): Cherrypicks in WT IDH1). Conditions: WT IDH1 enzyme, NADPH diaphorase/resazurin fluorescence; series mostly up to 115 µM; activity change, negative = inhibition: at the top concentration.
Isocitrate dehydrogenase [NADP] cytoplasmic (Homo sapiens), sequence (O75874 whole entry, looked up, canonical isoform): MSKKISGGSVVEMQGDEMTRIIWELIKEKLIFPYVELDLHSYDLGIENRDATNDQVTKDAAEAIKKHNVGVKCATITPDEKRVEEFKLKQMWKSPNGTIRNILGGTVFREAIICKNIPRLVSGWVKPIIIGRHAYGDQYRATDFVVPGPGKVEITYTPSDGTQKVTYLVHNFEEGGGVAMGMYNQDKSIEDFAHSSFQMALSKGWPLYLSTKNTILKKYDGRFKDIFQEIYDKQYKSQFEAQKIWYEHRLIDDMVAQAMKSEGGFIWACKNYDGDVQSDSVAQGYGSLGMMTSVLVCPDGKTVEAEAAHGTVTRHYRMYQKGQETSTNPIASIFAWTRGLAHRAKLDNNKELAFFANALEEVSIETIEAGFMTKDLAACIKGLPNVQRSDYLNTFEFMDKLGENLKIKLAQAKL
From the text: Unbiased genomic sequencing for 22 glioma genomes found recurrent mutation of isocitrate dehydrogenase 1 (IDH1) on chromosome 2q33-a gene encoding the cytosolic isoform of IIDH1associated with the tricarboxylic acid cycle (TCA) that catalyzes the oxidative decarboxylation of isocitrate, yielding alpha-ketoglutarate and CO2 via NADP+ to NADPH conversion. Subsequent studies confirmed the recurrent IDH mutations in up to 70% of secondary gliomas and in 10% of AML cases. […] This in effect defines IDH1 as an oncogene, and provides an extraordinary opportunity to discover chemical probes against mutant IDH1 that may translate into much needed new therapies for glioma and AML patients. QHTS-compatible fluorescent, enzymatic assay was developed to identify inhibitors of the IDH1 mutant (AID 602179). To identify selectivity of the identified inhibitors, a secondary enzymatic assay against the WT IDH1 was also developed. Inhibition of the WT IDH1 leads to a decrease in the amount of NADPH relative to a DMSO control and a concomitant decrease in the fluorescence of the diaphorase/resazurin enzyme product resorufin at 590 nm. Compounds were screened as a concentration-titration series that ranged from 115 uM to 0.20 uM. NIH Molecular Libraries Probe Production Network [MLPCN] NIH Chemical Genomics Center [NCGC] MLSCN Grant: R03 DA032129 PI Name: Dr. Lenny Dang
Enzyme buffer was dispensed into black, solid 1536-well plates at 3 microL/well in 20 mM Tris buffer, pH 7.5, containing final concentrations of 10 mM MgCl2, 20 mM NaCl, 0.05% BSA, 2 mM b-ME and 0.65 nM WT IDH1. Then, 23 nL of compounds or DMSO were delivered to each well using a pin tool. The substrate and detection buffer (1 uL; 20 mM Tris buffer, pH 7.5, containing final concentrations of 10 mM MgCl2, 20 mM NaCl, 0.05% BSA, 0.06 mM NADP+, 0.53 uM diaphorase, 0.012 mM resazurin and 0.08 mM isocitrate) was added to start the enzymatic reaction. The fluorescence intensity was monitored in kinetic mode on a ViewLux plate reader at 598 nm for 10 minutes (Ex 525, EM 598, bodipy mirror, 0.5 sec exposure). The % Activity was determined from the corrected fluorescence values. As no specific WT IDH1 inhibitors have been identified in the literature, 1x (0.65 nM) and 0x WT IDH1 enzyme controls (untreated) were included to normalize % Activity of identified inhibitors; 0x enzyme values corresponded to 100% Activity (full inhibition), while 1x WT IDH1 enzyme values were used to normalize 0% Activity (no inhibition). Concentration-response curves were fitted to the signals arising from the resulting fluorescence. The concentration-response curves were then classified based on curve quality (r2), response magnitude and degree of measured activity, and compounds were subsequently categorized based on their curve class. […] Keywords: Isocitrate dehydrogenase, IDH1, IDH1 R132H, 2-HG, 2-hydroxyglutarate, AML, glioma, MLSMR, MLPCN, NIH Roadmap, qHTS, NCGC
With `COc1cc(/C=C2/C(=O)ON=C2C)ccc1OCc1ccccc1F` the “activity change, negative = inhibition” value was 4.5% (inactive).
For `CCOC(=O)c1ccc(N2C(=O)c3n[nH]c(-c4ccco4)c3C2c2ccc(O)cc2)cc1` (centres undefined), the “activity change, negative = inhibition” value was -10.9% (inactive).
For `CCCOc1ccc(C2c3c(-c4ccccc4O)n[nH]c3C(=O)N2Cc2cccnc2)cc1` (centres undefined), the “activity change, negative = inhibition” value was 2.01% (inactive).
For `COc1ccc(/C=C2/SC(=O)N(CCCCCC(=O)Nc3ccccc3C(=O)O)C2=S)cc1`, the Potency was 79.4 µM (active).
With `CCCCC(=O)NC(c1ccc(OC)c(OC)c1)c1ccc2cccnc2c1O` (centres undefined) the “activity change, negative = inhibition” value was -5.29% (inactive).
With `COC(=O)c1cccc(N(C(=O)c2ccco2)C(C(=O)NC2CCCC2)c2ccco2)c1` (centres undefined) the “activity change, negative = inhibition” value was 4.88% (inactive).
With `COc1cc(/C=C2/SC(=S)N(Cc3ccccc3)C2=O)cc(OC)c1O` the “activity change, negative = inhibition” value was -23.7% (inactive).
With `COc1ccc(/C=N/Nc2cc(N3CCOCC3)nc(C)n2)c(OC)c1` the “activity change, negative = inhibition” value was 3.66% (inactive).
With `O=C1c2cccc3cccc(c23)C(=O)N1CCCCCc1n[nH]c(=S)o1` the “activity change, negative = inhibition” value was 25.5% (inactive).
In the case of `CC(C)(C)c1ccc(S(=O)(=O)Nc2ccc(O)c(Sc3nc4ccccc4s3)c2)cc1`, the “activity change, negative = inhibition” value is reported as 11.2% (inactive).
`CCSc1nc2sc3c(c2c(=O)n1-c1ccc(C)cc1)CCN(C)C3` was tested, and the “activity change, negative = inhibition” value was -9.91% (inactive).
With `Cc1ccc(Nc2nc(CSc3nnc(-c4ccncc4)n3-c3ccccc3C)cs2)cc1` the “activity change, negative = inhibition” value was -9.79% (inactive).
With `Cn1c(COc2ccc(Cl)cc2)nc2ccccc2c1=O` the “activity change, negative = inhibition” value was -2.18% (inactive).
In the case of `CC(C)N(C(=O)CSc1nc(COc2ccccc2)nc2ccccc12)C(C)C`, the “activity change, negative = inhibition” value is reported as -3.75% (inactive).
In the case of `COc1ccc(C(C(=O)NC2CCCCC2)N(C(=O)c2snc(C(N)=O)c2N)c2ccccc2OC)cc1` (centres undefined), the “activity change, negative = inhibition” value is reported as -5.01% (inactive).
For `C(=N/Nc1cc(N2CCOCC2)nc(N2CCOCC2)n1)/c1ccccc1`, the “activity change, negative = inhibition” value was -2.88% (inactive).
In the case of `COc1cc2c(-c3ccc4c(c3)OCO4)c(-c3ccsc3)oc(=O)c2cc1OC`, the “activity change, negative = inhibition” value is reported as 2.94% (inactive).
In the case of `Cc1ccc2nc(N3C(=O)C(O)=C(C(=O)c4ccco4)C3c3cccc(O)c3)sc2c1` (centres undefined), the “activity change, negative = inhibition” value is reported as -9.63% (inactive).
`CC(C)Nc1nc(N(c2ccccc2)c2ccccc2)nc(-n2ccnc2)n1` was tested, and the “activity change, negative = inhibition” value was -7.64% (inactive).
`CCCNc1ncnc2c1c(-c1ccccc1)cn2-c1ccc(OCC)cc1` was tested, and the “activity change, negative = inhibition” value was -9.03% (inactive).
With `Cc1nc(-c2ccc(Cl)cc2)sc1C(=O)CBr` the “activity change, negative = inhibition” value was 7.04% (inactive).
`N#CC1=C(N)C(C#N)(C#N)[C@H](c2ccsc2)[C@H]2COCC=C12` was tested, and the “activity change, negative = inhibition” value was 130% (inactive).
With `CCC(C)(C)NC(=O)C(c1cccn1C)N(Cc1ccc(C)cc1)C(=O)Cn1nnc2ccccc21` (centres undefined) the “activity change, negative = inhibition” value was 4.89% (inactive).
`CCCc1[nH]nc2c1C(c1ccc(OC)c(Cn3nc(C)c(Br)c3C)c1)C(C#N)=C(N)O2` (centres undefined) was tested, and the “activity change, negative = inhibition” value was 15.8% (inactive).
`Cc1nc(C)c(C(=O)N(c2ccc(C)c(C)c2)C(C(=O)NCc2ccco2)c2ccccc2)s1` (centres undefined) was tested, and the “activity change, negative = inhibition” value was -5.09% (inactive).
In the case of `CCCc1nc2c(c(=O)c3ccccc3n2C)c(=O)n1C1CCCCCC1`, the “activity change, negative = inhibition” value is reported as 1.92% (inactive).
With `Cc1cccc(N(C(=O)Cc2cccs2)C(C(=O)NC2CCCC2)c2ccsc2)c1` (centres undefined) the “activity change, negative = inhibition” value was -5.18% (inactive).
In the case of `CCOC(=O)c1oc2c(CN3CCN(CCO)CC3)c(O)c(CC)cc2c(=O)c1-c1nc2ccccc2s1`, the “activity change, negative = inhibition” value is reported as 0.488% (inactive).
`COc1ccc(C(CCN(Cc2ccc(OC)c(OC)c2)C(=O)CCl)c2ccccc2)cc1` (centres undefined) was tested, and the “activity change, negative = inhibition” value was -5.8% (inactive).

From PubChem BioAssay AID623995 (National Center for Advancing Translational Sciences (NCATS), 2012)
Also: nearly all actives have a fitted effect of over 55% in size.
Potency is read from the fitted curve at half-maximal effect.
